# Measured values: PubChem BioAssay (NCATS)
# Values joined by “and” are separate entries in the source; they are usually repeats but may differ in a detail not shown here. Equal values may be shown once. Results filed as inconclusive are left out. Values without a mark were called inactive. Active and inactive are the calls of the source. The call rests on the fitted dose curve; in most records, active means well fitted inhibition curve with a large enough effect; inconclusive means small, poorly fitted or top-dose-only effect; inactive means flat fitted curve, though single readings scatter. Where a SMILES comes first, the peptide text is derived from it. [ ]: non-standard residue; d: D form.
# System: CRL-7250
# Test: Cytotoxic Profiling of Annotated Libraries Using Quantitative High-Throughput Screening (AID 1296008); further: nearly all actives have a fitted effect of over 60% in size
# Conditions: Five cell lines viability, CellTiter-Glo ATP luminescence, 48-72 h; max response: active compounds read low
# Method in brief: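 Cytotoxicity was measured as CellTiter-Glo ATP luminescence, read after 10 min at room temperature. Compound treatment of the cells lasted 48 or 72 hr at 37 degrees Celsius in a qHTS format.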
# On the % scale 0 is the no-effect control and ±100 the full control effect.
Compound,max response,outcome
OC[C@H]1O[C@@H](n2cnc3c2NC=NC[C@H]3O)C[C@@H]1O,4.05%,–
C=C(C)[C@H]1C[C@@H](O)C(=C)CC[C@@H](O)C(=C)[C@@H](O)C1,-0.626%,–
CC1(C)NC2N(C1=O)c1ccccc1C2(O)CC(C(=O)O)n1cnc2ccccc2c1=O (centres undefined),–,inactive
CC1=CC(=O)C[C@H]2[C@@H]1CC[C@@H](C)[C@]21CO[C@H](c2ccoc2)C1=O,3.91%,–
CC[C@H]1OC(=O)[C@H](C)[C@@H](O[C@H]2C[C@@](C)(OC)[C@@H](O)[C@H](C)O2)[C@H](C)[C@@H](O[C@@H]2O[C@H](C)C[C@H](N(C)C)[C@H]2O)[C@@](C)(O)C[C@@H](C)[C@@H]2N[C@@H](COCCOC)OC([C@H]2C)[C@]1(C)O,-11.1%,–
C[C@@H]1O[C@@H](O[C@H]2[C@H](OC(=O)[C@]34CCC(C)(C)C[C@H]3C3=CCC5[C@@]6(C)C[C@H](O)[C@H](O[C@@H]7O[C@H](CO)[C@@H](O[C@@H]8O[C@H](CO)[C@@H](O)[C@H](O)[C@H]8O)[C@H](O)[C@H]7O)[C@@](C)(CO)C6[C@H](O)C[C@@]5(C)[C@]3(C)C[C@H]4O)OC[C@H](O)[C@@H]2O)[C@H](O)[C@H](O)[C@H]1O[C@@H]1OC[C@@H](O)[C@H](O[C@@H]2OC[C@](O)(CO)[C@H]2O)[C@H]1O (some centres undefined),4.17%,–
NCc1ccc(OCCCc2sc(-c3ccc4c(c3)/C(=N/Nc3nc5ccccc5s3)CCC4)nc2C(=O)O)cc1,-14.2%,–
CC1(C)CC2C3=CCC4C5(C)CCC(OC6OC(CO)C(O)C(OC7OC(CO)C(O)C(OC8OC(CO)C(O)C(OC9OC(COC%10OC(CO)C(O)C(O)C%10O)C(O)C(O)C9O)C8O)C7O)C6O)C(C)(C)C5CCC4(C)C3(C)CCC2(C(=O)O)CC1O (centres undefined),–,inactive
CC(NCc1ccc(OCc2cccc(F)c2)cc1)C(N)=O (centres undefined),–,inactive
COC(=O)c1cc(CN2CCN(C(=N)N)CC2)cc(C(=O)N2CCN(C(=O)c3ccc(C(=N)N)cc3)CC2)c1,–,inactive
CC(=O)N[C@H](Cc1ccc(O)cc1)C(=O)N[C@H](CCCN=C(N)N)C(=O)N[C@H](Cc1ccccc1)C(N)=O (Ac-[dY]-[dR]-[dF]-NH2),-2.02%,–
COC1(CC(C)C)NC(=O)C(O)(Cc2ccccc2)NC1=O (centres undefined),2.47%,–
CC(C)C1(O[C@@H]2O[C@H](CO)[C@@H](O)[C@H](O)[C@H]2O)CC=C(CO)CC1 (some centres undefined),–,inactive
C=CC1(C)C=C2C(=O)CC3C(C)(C)CCCC3(C(=O)O)C2(O)CC1 (centres undefined),–,inactive
COc1ccc2c(c1)OC[C@]1(O)c3cc4c(cc3O[C@H]21)OCO4,-0.876%,–
CC(=C/C(=O)O)/C=C/[C@]1(O)[C@@]2(C)CO[C@]1(C)C[C@H](O[C@@H]1O[C@H](CO)[C@@H](O)[C@H](O)[C@H]1O)C2,1.76%,–
C=C1CC[C@@H]2[C@](C)(CO[C@@H]3O[C@H](CO)[C@@H](O)[C@H](O)[C@H]3O)CCC[C@@]2(C)[C@@H]1CCC1=CCOC1=O,–,inactive
CC1CCC2(C(=O)OC3OC(CO)C(O)C(O)C3O)CCC3(C)C(=CCC4C5(C)CC(O)C(O)C(C)(C(=O)O)C5CCC43C)C2C1(C)O (centres undefined),3.23%,–
O=C(NC[C@H](O)CN1CCc2ccccc2C1)c1cc(NC2COC2)ncn1,-6.51% and -13.6%,–
O=C(O[C@H]1[C@@H]2C[C@@H]3OC[C@@](O)([C@H]2[C@H](O[C@@H]2O[C@H](CO)[C@@H](O)[C@H](O)[C@H]2O)O3)[C@@H]1O)c1ccccc1,–,inactive
CCN(c1cc(C#CCN2CCOCC2)cc(C(=O)NCc2c(C)cc(C)[nH]c2=O)c1C)C1CCC(N(C)CCOC)CC1 (centres undefined),–,inactive
CC(=O)NC(CCC(=O)O)C(=O)NCCc1ccc(O)cc1 (centres undefined),–,inactive
O=C(c1ccc(F)cc1)C1CCN(CCn2c(=O)nc3n(c2=O)CCCC3)CC1,3.3%,–
C[C@@H]1O[C@@H](O[C@H]2[C@H](OC(=O)C34CCC(C)(C)CC3C3=CCC5C6(C)CC(O)C(O[C@@H]7O[C@H](CO)[C@@H](O)[C@H](O)[C@H]7O)C(C)(C(=O)O)C6CCC5(C)C3(CO)CC4)O[C@H](C)[C@H](O)[C@@H]2O)[C@H](O)[C@H](O)[C@H]1O[C@@H]1OC[C@@H](O)[C@H](O)[C@H]1O (some centres undefined),-4.64%,–
